Experimental findings from publication PMC4336329 (PLoS ONE, 2015) are described below.

In all, about 310,000 compounds went through this assay and about 14,000 (4.5%) showed an effect of 50% or more. Effects have a minus sign here. The sample holds strong results, similar compounds and a random draw of the others, so the mix is not that of the screen.
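Also: peak tail current of the secondary pulse compared with the same well before compound.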

The target in the test is human ether-à-go-go-related gene (hERG) potassium channel (human, UniProt Q12809). Description: primary screen, population patch clamp on CHO cells stably expressing hERG; higher = less effect of the substance.
human ether-à-go-go-related gene (hERG) potassium channel, sequence (Q12809 whole entry, looked up): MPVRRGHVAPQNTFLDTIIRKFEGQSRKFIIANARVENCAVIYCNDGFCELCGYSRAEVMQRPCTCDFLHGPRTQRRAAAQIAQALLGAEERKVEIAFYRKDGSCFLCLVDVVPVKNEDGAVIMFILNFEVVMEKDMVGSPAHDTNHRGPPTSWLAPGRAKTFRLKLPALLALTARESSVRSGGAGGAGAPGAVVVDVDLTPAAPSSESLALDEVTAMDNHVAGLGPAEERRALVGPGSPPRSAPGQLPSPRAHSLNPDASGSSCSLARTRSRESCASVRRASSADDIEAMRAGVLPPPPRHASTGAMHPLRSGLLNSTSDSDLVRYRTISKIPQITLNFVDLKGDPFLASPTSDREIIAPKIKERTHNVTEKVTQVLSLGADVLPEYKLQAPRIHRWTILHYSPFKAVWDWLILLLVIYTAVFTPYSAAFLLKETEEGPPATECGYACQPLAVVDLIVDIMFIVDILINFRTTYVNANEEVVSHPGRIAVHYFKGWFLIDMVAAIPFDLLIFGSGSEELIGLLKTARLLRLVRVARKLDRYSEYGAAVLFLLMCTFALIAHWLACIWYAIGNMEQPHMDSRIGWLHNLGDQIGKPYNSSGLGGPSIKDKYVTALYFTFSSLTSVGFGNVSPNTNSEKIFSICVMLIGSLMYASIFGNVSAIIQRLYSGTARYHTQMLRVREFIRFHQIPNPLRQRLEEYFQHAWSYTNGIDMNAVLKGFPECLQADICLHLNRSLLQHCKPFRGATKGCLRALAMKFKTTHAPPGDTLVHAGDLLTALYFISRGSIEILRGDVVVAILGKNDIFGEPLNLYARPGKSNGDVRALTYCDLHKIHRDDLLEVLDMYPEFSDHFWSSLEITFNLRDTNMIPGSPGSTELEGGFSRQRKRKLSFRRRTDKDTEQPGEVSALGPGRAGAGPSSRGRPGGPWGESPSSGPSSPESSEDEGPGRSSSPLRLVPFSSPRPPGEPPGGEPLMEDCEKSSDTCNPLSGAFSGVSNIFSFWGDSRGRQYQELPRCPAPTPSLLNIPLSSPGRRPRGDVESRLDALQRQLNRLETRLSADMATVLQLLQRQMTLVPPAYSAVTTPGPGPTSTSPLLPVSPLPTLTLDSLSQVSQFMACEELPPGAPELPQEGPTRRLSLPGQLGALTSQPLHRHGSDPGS
In the case of `Cc1cc(N/N=C/c2ccccc2)nc(N)n1`, the “hERG current change (%, negative = inhibition) at 10uM” value was determined as -14.5%. The same measure for `O=C(Nc1oc2ccccc2c(=O)c1-c1ccc(Cl)cc1)c1ccco1`: -20.4%. For `COc1cccc(C(=O)NCCCN2CCN(CCCNC(=O)c3cccc(OC)c3)CC2)c1` the value was -85.4%; for `CCCc1nnc(NC(=O)CCC(=O)N2CCN(C3c4ccccc4-c4ccccc43)CC2)s1`, -3.76%; for `CCCCN(C)S(=O)(=O)c1cc(Br)cc2c1N(C(=O)C1CC1)CC2`, -51.6%. In the case of `O=C(C1CCN(Cc2ccc(F)cc2)CC1)N(CCO)Cc1ccccc1`, the “hERG current change (%, negative = inhibition) at 10uM” value is listed as -10.6%. As to `Cc1ccc(NC(=O)CN2CCC(NC(=O)c3cccc(F)c3)CC2)cc1C`, the “hERG current change (%, negative = inhibition) at 10uM” value is -41.3%. For `OC1(c2ccc(Br)cc2)CN(c2ccccc2)C2=[N+]1CCS2.[Br-]` (centres unmarked) the value was -19.5%; for `Nn1c(SCc2c(F)cccc2F)nnc1-c1ccccn1`, 2.69%. As for `COc1ccc(CCNCc2ccccc2F)cc1.O=C(O)C(=O)O`, the “hERG current change (%, negative = inhibition) at 10uM” value is -22.8%. As for `CN(CC(=O)O/N=C(\N)c1ccc([N+](=O)[O-])cc1)S(=O)(=O)c1ccc2ccccc2c1`, the “hERG current change (%, negative = inhibition) at 10uM” value worked out at -12.6%. For `COc1ccccc1Nc1nc(N)nc(CSC(=S)N2CCOCC2)n1` the value was -9.92%.

Take `CCCCN(CCCC)CCCN1CC(=O)N2[C@@H](Cc3c([nH]c4ccccc34)C2(C)C)C1=O`: the “hERG current change (%, negative = inhibition) at 10uM” value was -73.2%. For the compound `COc1cccc(Cn2c(Oc3cccc(C)c3)nc3c2c(=O)n(C)c(=O)n3C)c1`, the “hERG current change (%, negative = inhibition) at 10uM” value came out at -9.7%. Consider `CCc1ccc(C2C(=O)c3ccccc3C2=O)cc1`, for which the “hERG current change (%, negative = inhibition) at 10uM” value is listed as -3.18%. As for `CCOC(=O)CN1CC23C=CC(O2)C(C(=O)Nc2ccc4c(c2)OCO4)C3C1=O` (centres unmarked), the “hERG current change (%, negative = inhibition) at 10uM” value is on record as 4.95%.

For `COc1ccc(N2CCN(C(=O)c3ccc(S(=O)(=O)NCc4ccco4)cc3)CC2)cc1`, the “hERG current change (%, negative = inhibition) at 10uM” value is reported as -54.7%. On to `O=C(CCc1ccccc1)N1CCCC1`, for which the “hERG current change (%, negative = inhibition) at 10uM” value was 8.96%.

Turning to `Cc1cccc(-n2c(SCC(N)=O)nnc2-c2ccccn2)c1C`, the “hERG current change (%, negative = inhibition) at 10uM” value is reported as 1.28%.

On to `CCN(CC(=O)NCc1ccc(F)cc1)C(=O)c1ccc2c(c1)OCO2`, for which the “hERG current change (%, negative = inhibition) at 10uM” value turned out to be -5.66%. Consider `CC(=O)Nc1cccc(-c2nc3ccccc3[nH]2)c1`, for which the “hERG current change (%, negative = inhibition) at 10uM” value was found to be 1.87%.

Consider `COc1ccccc1/C=C/CN1CCOCC1`, for which the “hERG current change (%, negative = inhibition) at 10uM” value is -3.9%. The same measure for `Cl.OC(COCc1ccc2c(c1)OCO2)CN1CCN(Cc2ccccc2)CC1` (centres unmarked): -33.1%; for `CCN(CC)S(=O)(=O)c1cccc(NC(=O)c2ccc(C#N)cc2)c1`: -35%; for `CCN(CCCNC(=O)COc1cc(=O)n(CC)c2ccccc12)Cc1ccccc1`: -19.8%. For `CCOC(=O)c1cnc2c(OC)cccc2c1N1CC(C)CC(C)C1` (centres unmarked) the value was -17.1%; for `Cc1nc(NNC(=O)c2ccc([N+](=O)[O-])cc2)cc(-c2ccccc2)n1`, -50.8%; for `CN1CCN(c2ccc(C(N)=O)cc2N)CC1`, 6.81%. The same measure for `CC(=O)c1c(C)[nH]c(C(=O)OCC(=O)Nc2cc(C(F)(F)F)ccc2N2CCOCC2)c1C`: -56.1%; for `CCN(CC)S(=O)(=O)c1ccc(OC)c(NS(=O)(=O)c2ccc(F)cc2)c1`: -10.5%; for `COc1ccc(C)cc1NC(=O)c1ccc2c(SCC(=O)O)c3c(nc2c1)CCCC3`: 10.9%.

As to `Cc1ccc(-c2nn(Cc3ccccc3)cc2C=O)cc1C`, the “hERG current change (%, negative = inhibition) at 10uM” value was found to be -13.9%. For the compound `Cc1ccc(C)c(OCC(=O)N2CCN(C(=O)c3ccco3)CC2)c1`, the “hERG current change (%, negative = inhibition) at 10uM” value was -8.23%. For `COc1ccccc1N1CCN(C2CCN(S(=O)(=O)c3ccc(C)cc3)CC2)CC1` the value was -36.4%; for `CCOC(=O)c1cn2nc(Oc3ccccc3)ccc2n1`, -12.8%; for `O=C(Cn1cc2c(n1)CCCCC2)NC1CCCCCC1`, 0.992%. The same measure for `CCCCOc1ccccc1P(=O)(O)CP(=O)(c1ccccc1)c1ccccc1`: -3.64%. The same measure for `O=C(CCCn1c(SCC(=O)Nc2ccccc2Cl)nc2ccccc2c1=O)NCC1CCCO1` (centres unmarked): -48.9%; for `COc1ccccc1N1CCN(C(=O)c2ccc(-c3ccc(Cl)cc3)o2)CC1`: -7.22%.

In the case of `C/C=C/c1ccc(OCC(O)CNCCc2ccc(OC)cc2)c(OC)c1.O=C(O)C(=O)O` (centres unmarked), the “hERG current change (%, negative = inhibition) at 10uM” value was -73.4%. The same measure for `Cn1cc(C(=O)NC2CCCCC2)c(=O)c2cc(S(=O)(=O)N3CCOCC3)ccc21`: 11.8%; for `CCc1ccc(O)c(CNCCNCc2cc(CC)ccc2O)c1`: -55.2%; for `COC(=O)c1c(NC(=O)COC(=O)C2CCC2)sc(C)c1C`: -13.4%. For `CCOC(=O)N1CCN(C(=O)CCC2CCCC2)CC1` the value was 9.89%. Take `Fc1ccc(CN2CCN(c3ncccn3)CC2)cc1`: the “hERG current change (%, negative = inhibition) at 10uM” value is -3.32%. The same measure for `COc1ccc(C)cc1NC(=O)CSc1nnc(COc2ccccc2)n1Cc1ccco1`: -9.46%. On to `c1ccc(-c2cn(CC3CCCCC3)nn2)cc1`, for which the “hERG current change (%, negative = inhibition) at 10uM” value is listed as -1.74%.
